# Jurkat NFkB inh – lowers PMA/ionomycin-induced NF-kB signal in Jurkat cells; PMA/ionomycin-induced NF-kB luciferase reporter, luminescence; inhibition, % at 4 µM; hit rate 0.53% among 330,000; AID 435003; in the data active = inhibition above about 50%
# 697 NFkB inh – inhibitors of the PMA/ionomycin-induced NF-kB reporter in 697 B cells. 697 B-cell NF-kB luciferase reporter, 16 h. inhibition, % at 4 µM. hit rate 0.33% among 330,000. AID 435022; in the data active = inhibition above about 35%
# Beta apoptosis – blocks beta cell apoptosis; INS-1E cytokine-induced death, ATP luminescence, 48 h; percent of positive-control rescue, neutral wells zero; protection from apoptosis, % (no concentration beside the values); hit rate 0.8% among 300,000; AID 435005;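 active = Every replicate reaches about 75%, or at least half do and their mean reaches it too, limit read from the data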;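 note: 0% = cytokine-treated negative control wells and 100% = positive control rescue; higher means more ATP so stronger rescue from cytokine killing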
# Gli-Sufu antag – antagonists of Gli-Sufu signaling; Sufu-KO-LIGHT fibroblasts, Gli luciferase reporter luminescence; inhibition, % at 5 µM; hit rate 0.74% among 340,000; AID 588413;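 active = inhibition above about 55%, limit read from the data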;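 note: 0% = DMSO-treated cells and 100% = wells with medium but no cells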
# Gli antag conf – Gli-SUFU antagonism confirmation, single concentration; shares compounds with Gli-Sufu antag; AID 602428; inhibition, % at 5 µM; hit rate 40% among 2,500; Sufu-KO-LIGHT cells, Gli luciferase reporter, luminescence;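 active = mean inhibition at 5 µM reaching about 45%, limit read from the data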;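 note: plate controls were DMSO-treated cells for no effect and wells lacking cells for full effect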
# SufuKO cytotox – cytotoxic in Gli-SUFU antagonist counter-screen; cytotoxicity, % at 5 µM; Sufu-KO-LIGHT cells cytotoxicity, ATP luminescence; hit rate 32% among 2,500; shares compounds with Gli-Sufu antag;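 active = mean cytotoxicity at 5 µM above about 25%, limit read from the data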;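 note: cells exposed to compound overnight for roughly 16 to 18 hours; plate controls were DMSO wells with cells for no effect and medium without cells for full effect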
# Wnt3a cs – counter-screen for Gli-SUFU antagonists: Wnt3a reporter inhibition. Wnt-LIGHT cells, Wnt3a-driven luciferase reporter, luminescence. hit rate 20% among 2,500. shares compounds with Gli-Sufu antag. inhibition, % at 6.25 µM;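 active = mean inhibition above about 25%, limit read from the data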
# The depositor's hits bear a star; / = no result shown. Only some compounds are listed: those with a hit (about 1.8% of all), similar ones and a draw of the others.
SMILES,Jurkat NFkB inh,697 NFkB inh,Beta apoptosis,Gli-Sufu antag,Gli antag conf,SufuKO cytotox,Wnt3a cs
O=C(NCc1ccncc1)C(=O)N/N=C/c1ccc(OCc2ccccc2)cc1,-63,15,-2,4,/,/,/
CN=C1S/C(=C\c2ccc(SC)cc2)C(=O)N1C,-20,-2,-14,-3,/,/,/
Nc1nc(-c2ccc(-c3ccccc3)cc2)cs1,-101,-232,3,-92,/,/,/
COc1cc(OC)cc(C(=O)Nc2cccc3cccnc23)c1,-2,-10,16,17,/,/,/
CCn1c(-c2ccsc2)nc2c1c(=O)[nH]c(=O)n2Cc1ccccc1,-5,-1,3,62*,27,1,-8
Cc1[nH]c(C(=O)N/N=C/c2ccc(C(=O)O)cc2)c(C)c1C(=O)N/N=C/c1ccc(C(=O)O)cc1,-9,10,5,-5,/,/,/
NC(=O)COc1ncnc2scc(-c3ccc(F)cc3)c12,9,-6,-8,54,14,12,-7
CCOC(=O)c1ccc(NC(=O)Nc2ccc(OC)c(OC)c2)cc1,-4,-17,2,61*,24,8,-9
COc1ccccc1-n1c(-c2ccccc2)c[n+]2c1CCc1ccccc1-2,33,4,101*,81*,87*,24,32*
CCn1cc(CN(C)S(=O)(=O)c2ccc3ccccc3c2)c(C)n1,36,-5,52,53,50*,22,28*
O=C(COc1ccc2c3c(c(=O)oc2c1)CCCC3)NCCCN1CCOCC1,-4,3,1,94*,20,24,-59
Cc1ccc(C(=O)N/N=C/c2c(O)ccc3ccccc23)cn1,31,17,/,35,/,/,/
CCOc1cc(/C=C2\CCCC(C(=O)C(F)(F)F)=C2O)ccc1O,20,17,-7,59*,7,1,-58
COc1cc(/C=N/NC(=O)c2cc(-c3ccccc3)nc3ccccc23)ccc1O,-41,-16,6,59*,11,15,-98
CC(C)CNc1nnnc2c1sc1nc(N3CCOCC3)c3c(c12)CC(C)(C)SC3,-15,-20,19,-11,/,/,/
CC(C)c1c(Cl)c(O)c(-c2ccccc2)c(=O)n1-c1ccc(F)cc1,-8,-9,2,10,/,/,/
CCCCCCCC(=O)N/N=C(\C)c1ccc(O)cc1O,30,-16,18,-12,/,/,/
CCC(C)NC(=O)C1CCN(S(=O)(=O)c2ccc3nc4c(c(C(=O)O)c3c2)CCCCC4)CC1 (stereo not drawn),-9,-17,-1,42,/,/,/
CC1CCC(C(C)C)C(OC(=O)CSc2nccc(=O)[nH]2)C1 (stereo not drawn),-16,-25,1,11,/,/,/
CN(C)S(=O)(=O)c1ccc(Cl)c(NC(=O)CN2CCCCCC2)c1,0,23,0,4,/,/,/
COc1ccc(S(=O)(=O)NCC2CCCN(Cc3ccc(OC)cc3F)C2)cc1 (stereo not drawn),-3,-8,-1,60*,26,-5,-15
OC1(c2cccc(C(F)(F)F)c2)CCN(c2ncnc3c2[nH]c2ccc(F)cc23)CC1,/,/,/,-20,/,/,/
S=C(NCc1ccc(Cl)cc1)Nc1ccncc1,31,-42,60,63*,49*,14,36*
COc1ccc(C2CC(c3cccs3)=NN2C(=O)CSc2nc(=O)n3ccccc3n2)cc1 (stereo not drawn),-9,-45,-3,80*,29,26*,67*
CCOCCCNC(=O)c1ccc2c(c1)ncn2-c1ccccc1OC,9,20,-4,61*,11,11,-35
SMILES,Jurkat NFkB inh,697 NFkB inh,Beta apoptosis,Gli-Sufu antag,Gli antag conf,SufuKO cytotox,Wnt3a cs
CC(C)Cc1ccc(C(C)C(=O)Nc2cccnc2)cc1 (stereo not drawn),45,-13,68,66*,45,19,19
O=C(O)c1cccc(NC(=O)C2C3C=CC(C3)C2C(=O)O)c1 (stereo not drawn),-22,-16,-6,5,/,/,/
CCOC(=O)c1c(CC(C)C)csc1NC(=O)COC(=O)c1cc(OC)c(OC)cc1[N+](=O)[O-],-1,-16,22,56*,32,17,-34
O=C1/C(=C\c2ccc(O)cc2)SC(=S)N1Cc1ccccc1,8,3,9,-11,/,/,/
O=C(CCCN1C(=O)/C(=C/c2cccs2)SC1=S)NNC(=O)c1ccncc1,0,16,-2,2,/,/,/
CCCOc1cccc(C(=O)NCCNC(=O)c2cnccn2)c1,12,3,0,-4,/,/,/
O=C(CN1C(=O)c2ccccc2S1(=O)=O)Nc1cccnc1,-3,10,-3,7,/,/,/
Cc1cccc(NC(=O)CN2CCN(C(=O)CNC(=O)Cc3cccc4ccccc34)CC2)c1C,24,-4,1,5,/,/,/
N#Cc1cccc(NCC(=O)Nc2cccc(S(=O)(=O)N3CCCCC3)c2)c1,-16,-4,0,7,/,/,/
C=CCn1c(O)c(N=NC(=S)Nc2ccccc2F)c2cc(S(=O)(=O)N3CCOCC3)ccc21,12,-17,28,64*,56*,29*,-23
Cn1cc(S(=O)(=O)NCc2ccc(F)cc2)c(=O)n(C)c1=O,1,-11,-7,-4,/,/,/
COc1cccc2nc3c(C(=O)NCCN(C)C)cccc3cc12,/,/,/,70*,62*,23,-98
CN(C)CCNC(=O)c1cccc2nc3c(ccc4ccccc43)nc12,/,/,/,34,/,/,/
COc1cc(NC(=O)CSc2nncn2C)cc(OC)c1OC,8,6,-1,7,/,/,/
Cc1nn(Cc2ccc(Cl)cc2)c(C)c1NC(=O)Cn1nc([N+](=O)[O-])c(Cl)c1C,-13,-5,/,51,10,8,12
FC(F)Oc1ccc(-c2c[n+]3c(n2-c2ccccc2)CCCCC3)cc1,18,-12,8,60*,70*,21,-7
O=C(Nc1nc2ccc(Br)cc2s1)c1ccco1,-90,-249,-1,-54,/,/,/
Cc1ccc(S(=O)(=O)n2nc(-n3c(C)ccc3C)c3c(F)cccc32)c2ccccc12,16,8,0,15,/,/,/
C=CCOC(=O)c1[nH]c2c(c1C)C(=O)CC(c1cc(OC)c(OC)c(OC)c1)C2 (stereo not drawn),38,12,50,51,61*,16,25
CCCCNC(=S)Nc1cc(S(=O)(=O)N2CCCCC2)ccc1C,0,4,1,2,/,/,/
CS(=O)(=O)c1nc(S(=O)(=O)c2ccc(Cl)cc2)c(N2CCN(CCO)CC2)s1,10,5,-16,13,/,/,/

# Screens (PubChem)
